This is an account of results in PubChem BioAssay (Tox21).

Assay [1] in a line: qHTS assay to identify aromatase inhibitors - cell viability counter screen (AID 743084).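 Further: cells stimulated with testosterone during compound exposure; nearly all actives have a fitted effect of over 55% in size.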
Assay [2] has as its target Aryl hydrocarbon receptor (Homo sapiens) (UniProt P35869). The assay is described as follows: qHTS assay to identify small molecule that activate the aryl hydrocarbon receptor (AhR) signaling pathway (AID 743085). Further: nearly all actives have a fitted effect of over 15% in size. Further: potency means the concentration at half of the fitted maximal effect.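 On activation: HG2L7.5c1 human HepG2 liver cells with stably integrated DRE-driven firefly reporter; series mostly up to about 70 µM.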 An outline of the steps:
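HepG2 cells (HG2L7.5c1) stably carrying a firefly luciferase reporter driven by 20 dioxin responsive elements were exposed to compound for 24 h at 37C after a 5 h settling period; luminescence rise (ONE-Glo) indicated activation.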

The nature of assay [3]: qHTS assay to identify small molecule that activate the aryl hydrocarbon receptor (AhR) signaling pathway - cell viability counter screen (AID 743086).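 Further: HepG2 liver cells carrying the AhR DRE luciferase reporter; series mostly up to about 70 µM; nearly all actives have a fitted effect of over 45% in size.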 An outline of the steps: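 HepG2-AhR-luc (HG2L7.5c1) cells, 4000/well, treated 24 h at 37 C with compound; viability measured as CellTiter-Fluor fluorescence after 30 min in the same wells as the luciferase read.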
Assay [4] addresses Peroxisome proliferator-activated receptor gamma (Homo sapiens) (UniProt P37231). The assay can be described thus: qHTS assay to identify small molecule agonists of the peroxisome proliferator-activated receptor gamma (PPARg) signaling pathway (AID 743094; active means well fitted activation curve with a large enough effect in the signal ratio in the repeat runs, not every such curve was filed as active; the % refers to the signal ratio). An outline of the steps:
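Fluorescence-based beta-lactamase readout in HEK293H PPARg UAS-bla cells after 17 h compound exposure (37C) and 1 h B/G FRET substrate incubation at room temperature.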

For assay [5] the target is unchanged. The assay can be described thus: qHTS assay to identify small molecule antagonists of the peroxisome proliferator-activated receptor gamma (PPARg) signaling pathway (AID 743191; calls by dose curve; further: series mostly up to about 63 µM; nearly all actives have a fitted effect of over 30% in size). An outline of the steps: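 GeneBLAzer PPARg UAS-bla HEK293H cells, 5 h post-plating, exposed to compounds 17 h at 37C. LiveBLAzer B/G FRET substrate added for 1 h at room temperature; beta-lactamase reporter read by fluorescence intensity.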

A short description of assay [6]: qHTS assay for small molecule agonists of the antioxidant response element (ARE) signaling pathway (AID 743202; active means well fitted activation curve with a large enough effect in the signal ratio in the repeat runs, not every such curve was filed as active; the % refers to the signal ratio). An outline of the steps:
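HepG2 ARE-bla reporter line, 2,000 cells/well; 5 h preincubation 37 C/5% CO2; compound (DMSO) 16 h 37 C; B/G FRET substrate 2 h RT; fluorescence intensity.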

A short description of assay [7]: qHTS assay for small molecule agonists of the antioxidant response element (ARE) signaling pathway - cell viability counter screen (AID 743203; calls by dose curve; further: nearly all actives have a fitted effect of over 55% in size). An outline of the steps:
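Parallel cytotoxicity read-out for the ARE-bla screen: HepG2 reporter cells, 16 hrs with compounds, then CellTiter-Glo luminescence.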

Assay [8] is described as follows: qHTS assay for small molecule activators of the heat shock response signaling pathway - cell viability counter screen (AID 743209). Further: nearly all actives have a fitted effect of over 50% in size. An outline of the steps:
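To flag cytotoxic compounds, HSE-bla HeLa cells plated at 1500 cells/well were dosed for 5 h at 37 C, followed by the reporter FRET read and then CellTiter-Glo, with luminescence recorded 30 min after reagent addition.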

Assay [9] can be described thus: qHTS assay for small molecule activators of the heat shock response signaling pathway (AID 743210; active means well fitted activation curve with a large enough effect in the signal ratio in the repeat runs, with a control signal flat, not every such curve was filed as active; the % refers to the signal ratio; further: series mostly up to about 63 µM). An outline of the steps: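 Beta-lactamase reporter read-out: FRET substrate fluorescence after 2.5 h at RT, following 5 h compound treatment at 37 C of HeLa cells carrying HSE-driven bla reporter; quantitative HTS format.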
Assay [10] can be described thus: qHTS assay to identify small molecule agonists of the peroxisome proliferator-activated receptor delta (PPARd) signaling pathway - cell viability counter screen (AID 743211). Further: nearly all actives have a fitted effect of over 55% in size. An outline of the steps:
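PPARd-bla HEK293H cells (UAS-beta-lactamase reporter) were treated with compounds for 17 h at 37 C. Viability was then read in the same wells by CellTiter-Glo luminescence after 30 min at room temperature.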

The target of assay [11] is Peroxisome proliferator-activated receptor delta (Homo sapiens) (UniProt Q03181). The assay is described as follows: qHTS assay to identify small molecule agonists of the peroxisome proliferator-activated receptor delta (PPARd) signaling pathway (AID 743212; calls by dose curve). An outline of the steps:
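Read-out: beta-lactamase FRET fluorescence after 2 h room-temperature incubation with LiveBLAzer B/G substrate. Cells were HEK293H carrying a UAS-bla reporter for PPARd, treated at 37 C with DMSO-dissolved compounds.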

The target is the same in assay [12]. The assay is described as follows: qHTS assay to identify small molecule antagonists of the peroxisome proliferator-activated receptor delta (PPARd) signaling pathway (AID 743215; active means well fitted inhibition curve with a large enough effect in the signal ratio in the repeat runs, not every such curve was filed as active; the % refers to the signal ratio;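 further: cells stimulated with agonist L165041 at 300 nM final during compound exposure; series mostly up to about 62 µM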). An outline of the steps: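 Screen format: qHTS, antagonist mode. HEK293H PPARd-bla cells received compound and 300 nM L165041 (final), 17 h, 37 C. Beta-lactamase detected via FRET substrate fluorescence, 2 h, room temperature.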

A short description of assay [13]: qHTS assay to identify small molecule antagonists of the farnesoid-X-receptor (FXR) signaling pathway - cell viability counter screen (AID 743221; active means well fitted cell-killing curve with a large enough effect in the repeat runs, not every such curve was filed as active; further: nearly all actives have a fitted effect of over 50% in size). An outline of the steps: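 FXR-UAS-bla HEK 293T cells were treated with test compounds plus chenodeoxycholic acid (50 uM final) for 16 h at 37 C. Cell viability in the same wells was then read as CellTiter-Glo luminescence after 30 min at room temperature.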

For assay [14], the target named is Vitamin D3 receptor (Homo sapiens) (UniProt P11473). The assay is described as follows: qHTS assay to identify small molecule agonists of the vitamin D receptor (VDR) signaling pathway (AID 743222; calls by dose curve). An outline of the steps:
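Using LiveBLAzer B/G FRET detection, agonism was scored in VDR-bla cells exposed overnight (16 h, 37C) to DMSO-dissolved compounds; substrate incubation was 2 h at room temperature.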

The target is the same in assay [15]. The assay is described as follows: qHTS assay to identify small molecule antagonists of the vitamin D receptor (VDR) signaling pathway (AID 743223; active means well fitted inhibition curve with a large enough effect in the signal ratio in the repeat runs, not every such curve was filed as active; the % refers to the signal ratio). An outline of the steps:
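VDR-bla cells were plated, incubated 4 h at 37C, then given compound and 1alpha,25-dihydroxyvitamin D3 (3 nM final). After 16 h at 37C, LiveBLAzer B/G FRET substrate was added for 2 h at room temperature and fluorescence read.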

A short description of assay [16]: qHTS assay to identify small molecule antagonists of the peroxisome proliferator-activated receptor gamma (PPARg) signaling pathway - cell viability counter screen (AID 743194). Further: nearly all actives have a fitted effect of over 55% in size. An outline of the steps:
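Cytotoxicity counter screen in PPARg-bla HEK293H cells, same wells as reporter assay. Compounds plus 50 nM rosiglitazone (final) for 17 h at 37 C, then viability read by CellTiter-Glo luminescence.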

Assay [17] is described as follows: qHTS assay to identify small molecule antagonists of the peroxisome proliferator-activated receptor delta (PPARd) signaling pathway - cell viability counter screen (AID 743213). Further: nearly all actives have a fitted effect of over 50% in size. An outline of the steps: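 HEK293H cells with the PPARd UAS-bla reporter, co-treated 17 h at 37 C with compounds and L165041 (300 nM final), were lysed with CellTiter-Glo. Luminescence indicated viable cell content.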

Assay [18] concerns the target Bile acid receptor (Homo sapiens) (UniProt Q96RI1). The assay can be described thus: qHTS assay to identify small molecule agonists of the farnesoid-X-receptor (FXR) signaling pathway (AID 743220; active means well fitted activation curve with a large enough effect in the signal ratio in the repeat runs, not every such curve was filed as active; the % refers to the signal ratio). An outline of the steps: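 FXR-UAS-bla HEK 293T cells carrying a UAS-driven beta-lactamase reporter were plated for 5 h at 37C/5% CO2, then exposed to DMSO-dissolved Tox21 10K compounds for 16 h at 37C. A LiveBLAzer B/G FRET substrate was loaded for 2 h at room temperature before fluorescence reading.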

A short description of assay [19]: qHTS assay to identify small molecule agonists of the farnesoid-X-receptor (FXR) signaling pathway - cell viability counter screen (AID 743218). Further: nearly all actives have a fitted effect of over 45% in size. An outline of the steps: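 Same-well cytotoxicity check on FXR-UAS-bla HEK 293T cells: 5 h attachment, 16 h compound at 37 C, CellTiter-Glo luminescence read at room temperature after 30 min.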
Assay [20] deals with Bile acid receptor (Homo sapiens) (UniProt Q96RI1). The assay can be described thus: qHTS assay to identify small molecule antagonists of the farnesoid-X-receptor (FXR) signaling pathway (AID 743217; active means well fitted inhibition curve with a large enough effect in the signal ratio in the repeat runs, not every such curve was filed as active; the % refers to the signal ratio). An outline of the steps: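 Quantitative HTS, beta-lactamase reporter format: FXR-UAS-bla HEK 293T cells co-treated 16 h at 37 °C with compounds and 50 uM final chenodeoxycholic acid, then read by B/G FRET fluorescence.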

Results filed as inconclusive are left out. Unmarked numbers belong to inactive results. Activity calls are given as the source filed them. Unless noted, the call rests on the fitted dose curve; in most records, active means well fitted curve in the direction sought with a large enough effect in the repeat runs; inconclusive means weak or mixed curves; inactive means no such curve, though single readings can be large; an effect the other way counts as inactive or inconclusive.

Sequence of Aryl hydrocarbon receptor (Homo sapiens) (P35869 whole entry, looked up): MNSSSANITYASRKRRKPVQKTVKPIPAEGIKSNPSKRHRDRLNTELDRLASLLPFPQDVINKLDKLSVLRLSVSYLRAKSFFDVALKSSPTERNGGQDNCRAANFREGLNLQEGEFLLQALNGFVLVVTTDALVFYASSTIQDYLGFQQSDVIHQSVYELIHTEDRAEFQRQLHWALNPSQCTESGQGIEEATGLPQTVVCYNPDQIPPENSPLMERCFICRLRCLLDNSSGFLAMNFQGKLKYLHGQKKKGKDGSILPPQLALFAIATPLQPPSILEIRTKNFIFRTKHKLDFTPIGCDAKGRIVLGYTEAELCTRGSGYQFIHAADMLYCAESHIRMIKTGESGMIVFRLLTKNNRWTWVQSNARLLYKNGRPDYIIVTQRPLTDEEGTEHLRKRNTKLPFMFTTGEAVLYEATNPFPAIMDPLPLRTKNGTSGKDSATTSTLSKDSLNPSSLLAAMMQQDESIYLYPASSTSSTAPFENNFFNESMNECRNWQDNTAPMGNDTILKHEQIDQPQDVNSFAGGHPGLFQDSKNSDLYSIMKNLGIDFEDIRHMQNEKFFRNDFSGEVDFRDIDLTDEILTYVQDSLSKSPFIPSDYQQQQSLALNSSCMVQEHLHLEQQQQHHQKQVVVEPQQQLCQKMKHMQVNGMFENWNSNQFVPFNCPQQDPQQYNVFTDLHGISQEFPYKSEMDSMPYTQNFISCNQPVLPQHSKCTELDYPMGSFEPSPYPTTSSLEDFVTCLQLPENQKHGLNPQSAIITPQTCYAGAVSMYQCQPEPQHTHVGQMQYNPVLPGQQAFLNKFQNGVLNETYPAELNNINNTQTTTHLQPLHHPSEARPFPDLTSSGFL
Sequence of Bile acid receptor (Homo sapiens) (Q96RI1 whole entry, looked up): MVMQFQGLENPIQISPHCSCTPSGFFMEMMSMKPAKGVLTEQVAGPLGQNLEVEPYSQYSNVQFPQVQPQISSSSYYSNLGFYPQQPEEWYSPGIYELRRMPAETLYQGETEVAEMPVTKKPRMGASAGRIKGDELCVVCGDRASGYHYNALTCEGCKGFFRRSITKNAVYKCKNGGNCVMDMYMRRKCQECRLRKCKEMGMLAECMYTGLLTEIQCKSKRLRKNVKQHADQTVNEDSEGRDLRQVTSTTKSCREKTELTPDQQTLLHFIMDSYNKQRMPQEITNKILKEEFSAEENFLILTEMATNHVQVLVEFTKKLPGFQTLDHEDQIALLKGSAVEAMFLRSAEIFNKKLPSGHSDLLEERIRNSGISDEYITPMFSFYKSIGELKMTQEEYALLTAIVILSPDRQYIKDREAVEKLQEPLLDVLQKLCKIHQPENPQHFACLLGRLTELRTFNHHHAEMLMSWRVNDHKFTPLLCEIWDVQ
Sequence of Peroxisome proliferator-activated receptor gamma (Homo sapiens) (P37231 whole entry, looked up): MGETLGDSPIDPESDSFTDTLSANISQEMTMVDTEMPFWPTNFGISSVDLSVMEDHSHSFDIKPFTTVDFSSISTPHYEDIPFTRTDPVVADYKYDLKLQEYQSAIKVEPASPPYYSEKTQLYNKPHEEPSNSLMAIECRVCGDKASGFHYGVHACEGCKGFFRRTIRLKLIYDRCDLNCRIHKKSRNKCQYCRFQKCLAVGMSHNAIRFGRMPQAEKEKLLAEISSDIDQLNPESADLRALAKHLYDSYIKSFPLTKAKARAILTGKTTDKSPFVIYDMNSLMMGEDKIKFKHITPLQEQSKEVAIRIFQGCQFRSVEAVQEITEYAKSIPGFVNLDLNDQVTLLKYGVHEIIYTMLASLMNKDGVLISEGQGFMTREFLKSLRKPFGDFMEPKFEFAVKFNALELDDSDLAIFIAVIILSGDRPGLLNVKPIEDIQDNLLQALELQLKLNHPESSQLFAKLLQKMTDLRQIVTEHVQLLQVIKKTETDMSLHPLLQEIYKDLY
Sequence of Peroxisome proliferator-activated receptor delta (Homo sapiens) (Q03181 whole entry, looked up): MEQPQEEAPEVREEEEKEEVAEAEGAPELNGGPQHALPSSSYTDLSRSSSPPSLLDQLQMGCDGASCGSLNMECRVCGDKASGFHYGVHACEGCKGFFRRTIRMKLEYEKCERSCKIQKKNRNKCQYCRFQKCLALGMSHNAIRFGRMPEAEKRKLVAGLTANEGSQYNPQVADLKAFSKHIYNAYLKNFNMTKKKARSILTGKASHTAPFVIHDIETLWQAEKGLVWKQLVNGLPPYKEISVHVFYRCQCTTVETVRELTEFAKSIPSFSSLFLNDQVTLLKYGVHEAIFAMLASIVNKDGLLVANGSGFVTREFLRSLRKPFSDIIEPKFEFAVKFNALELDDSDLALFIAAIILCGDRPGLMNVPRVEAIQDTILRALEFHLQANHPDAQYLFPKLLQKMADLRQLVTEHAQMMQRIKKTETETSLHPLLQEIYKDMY
Sequence of Vitamin D3 receptor (Homo sapiens) (P11473 whole entry, looked up): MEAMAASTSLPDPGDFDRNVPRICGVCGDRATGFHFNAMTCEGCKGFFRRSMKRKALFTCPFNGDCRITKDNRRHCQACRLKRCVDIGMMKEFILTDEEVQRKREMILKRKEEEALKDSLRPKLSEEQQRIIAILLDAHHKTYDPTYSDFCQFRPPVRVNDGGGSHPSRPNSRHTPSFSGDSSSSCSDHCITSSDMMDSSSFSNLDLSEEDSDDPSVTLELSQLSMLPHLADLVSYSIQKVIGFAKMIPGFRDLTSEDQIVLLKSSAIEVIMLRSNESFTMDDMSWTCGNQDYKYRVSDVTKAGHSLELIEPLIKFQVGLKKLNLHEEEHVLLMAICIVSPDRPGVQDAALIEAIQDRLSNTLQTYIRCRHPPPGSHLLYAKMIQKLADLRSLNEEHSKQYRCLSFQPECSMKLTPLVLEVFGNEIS

As for `C#CC(C)(O)CC(C)C` (centres undefined), the Potency result in assay [1], in assay [2], in assay [3], in [6], in assay [10] and in [13] was “inactive” in each case. Also, the compound was classed as inactive in assay [4], in assay [5], in [7], in [8], in assay [9] and in assay [11]. Moreover, the compound was called inactive in assay [12], in assay [14] and in [15].
In the case of `C=C(C)C(=O)NCCC[N+](C)(C)C`, the Potency entry in assay [1], in [2], in [3], in [16], in assay [6] and in [10] was “inactive” throughout. Besides, the Potency result in [17] and in [13] was “inactive” throughout. In addition, the call in assay [4], in assay [5], in [7], in [8], in [11] and in assay [12] was inactive. Also, the call in assay [18], in assay [14] and in assay [15] was inactive.
As for `Cc1ncc(CSSCc2cnc(C)c(O)c2CO)c(CO)c1O`, the Potency result in assay [1], in assay [2], in [3], in [16], in assay [6] and in [10] was “inactive” each time. In assay [17], the Potency entry was “inactive”. Further, the call in [4], in assay [5], in assay [7], in assay [11], in assay [12] and in assay [19] was inactive. Also, the outcome in assay [14] and in assay [15] was inactive.
As to `CCC(=O)Nc1cccc(N)c1`, the Potency result in assay [1], in assay [2], in [3], in [16], in assay [10] and in assay [17] was “inactive” throughout. Besides, the result in assay [4], in assay [5], in assay [7], in [8], in assay [9] and in [12] was inactive. Besides, the compound was called inactive in assay [19] and in assay [14].
In the case of `CCC(C)(C)C1CCC(OC)CC1` (centres undefined), the Potency entry in assay [1], in [2], in assay [3], in assay [16], in assay [6] and in assay [10] was “inactive” throughout. In addition, the Potency result in assay [17] and in [13] was “inactive” in each case. The compound was called inactive in assay [4], in [5], in assay [7], in assay [8], in [9] and in assay [11]. In addition, the result in [12], in assay [20], in [19], in [14] and in assay [15] was inactive.
Regarding `CN1[C@@H]2CC[C@H]1CC(NC(=O)n1c(=O)[nH]c3ccccc31)C2` (some centres undefined), the Potency result in assay [1], in assay [2], in assay [3], in assay [16], in assay [10] and in assay [17] was “inactive” in each case. Moreover, the Potency result in assay [13] was “inactive”. The compound was called inactive in assay [4], in assay [5], in [7], in assay [8], in assay [9] and in [11]. Also, the outcome in assay [12], in [19] and in assay [14] was inactive.
`c1ccc2cnncc2c1`: the Potency result in assay [1], in assay [2], in assay [3], in [16], in assay [6] and in assay [10] was “inactive” throughout. The Potency entry in assay [17] and in assay [13] was “inactive” throughout. Further, the outcome in assay [4], in assay [5], in assay [7], in [8], in assay [9] and in assay [11] was inactive. Moreover, the compound was classed as inactive in assay [12], in assay [19] and in [14].
In the case of `CCOC(=O)Cn1c(=O)sc2cccc(Cl)c21`, the Potency entry in assay [1], in assay [3], in [16] and in assay [17] was “inactive” throughout. In addition, the Potency in assay [2] was 30.6 µM (active). In addition, the compound was called inactive in assay [4], in assay [5], in [7], in [8], in assay [11] and in assay [12]. Moreover, the compound was called inactive in assay [20], in assay [19], in assay [18], in [14] and in assay [15].
